Data taken from PubChem BioAssay AID2551 (National Center for Advancing Translational Sciences (NCATS), 2010).
About 17,000 (5.5%) of roughly 310,000 compounds were called active. About 11% were inconclusive and are not listed. The sample holds actives, similar compounds and a random draw of the others, so the mix is not that of the screen. Calls come from the whole dose curve; as a rule, active = well fitted inhibition curve with a large enough effect; inconclusive = small, poorly fitted or top-dose-only effect, or effect the other way; inactive = no such curve, though single readings can be large or run the other way.

Molecular target: Nuclear receptor ROR-gamma (Mus musculus) (UniProt P51450)
Sequence (P51450 whole entry, looked up): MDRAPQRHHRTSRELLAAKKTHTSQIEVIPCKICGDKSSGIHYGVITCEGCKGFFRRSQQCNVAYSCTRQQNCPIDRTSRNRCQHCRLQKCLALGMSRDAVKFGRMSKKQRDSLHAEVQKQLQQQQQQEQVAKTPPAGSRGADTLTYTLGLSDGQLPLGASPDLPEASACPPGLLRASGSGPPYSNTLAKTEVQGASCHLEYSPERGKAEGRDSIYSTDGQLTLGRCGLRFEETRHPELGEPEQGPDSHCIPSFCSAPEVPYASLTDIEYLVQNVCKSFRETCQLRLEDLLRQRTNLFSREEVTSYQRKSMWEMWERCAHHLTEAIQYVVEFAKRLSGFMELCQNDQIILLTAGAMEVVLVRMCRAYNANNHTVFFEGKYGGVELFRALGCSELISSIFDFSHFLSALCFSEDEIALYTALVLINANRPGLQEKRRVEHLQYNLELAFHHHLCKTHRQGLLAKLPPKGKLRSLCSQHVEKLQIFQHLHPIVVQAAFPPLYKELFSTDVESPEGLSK
Assay: qHTS for inhibitors of ROR gamma transcriptional activity; note: nearly all actives have a fitted effect of over 60% in size
Conditions: Drosophila S2 Gal4-RORgamma UAS-luciferase reporter, 20 h; series mostly up to 53.6 µM
How it was run: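 Luminescence from a UAS-regulated Photinus luciferase reporter in stably transfected Drosophila Schneider cells is measured; decreased signal marks ROR gamma inhibition. Fusion expression is induced by 700 uM copper sulfate for 20 hr.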
% is set by controls: 0 for no effect and ±100 for the full control effect; potency is the fitted concentration of half-maximal effect.

Potency, active:
O=C(N[C@@H](Cc1ccccc1)C(=O)OCc1ccccc1)c1nc[nH]c1C(=O)N[C@@H](Cc1ccccc1)C(=O)OCc1ccccc1 10 µM, C=CCn1c(CCNC(=O)c2cccs2)n[nH]c1=S 17.8 µM, COc1cccc(OC)c1C(=O)NC(=S)Nc1ccc(N2CCOCC2)c(Cl)c1 8.91 µM, CCOc1ccc(-c2n[nH]c(C)c2-c2ccccn2)c(O)c1 17.8 µM, S=c1[nH]nc(CSCc2ccc(Cl)cc2Cl)n1-c1ccccc1 1.26 µM, CSCc1cc(N(C)C)nc(SCc2ccc(Cl)cc2Cl)n1 8.91 µM, COC(=O)c1ccc(NC(=S)Nc2cccc(C)n2)cc1 2 µM, COc1cc(NS(=O)(=O)c2ccc(N/C=C(\C=O)c3nc4cc(Cl)ccc4o3)cc2)nc(OC)n1 14.1 µM, c1ccc2[nH]c(-c3nc4ccccc4[nH]3)nc2c1 10 µM, Cc1ccc(Nc2ccccc2N)cc1 11.2 µM, Cc1ccc(OS(=O)Nc2cccc3nccnc23)cc1 (stereo unspecified) 3.98 µM, CCCn1c(C2CCCN2c2nc(-c3ccc(OC)cc3)cs2)nc2ccccc21 (stereo unspecified) 2 µM, C=CCC1(C#N)C(=S)NC(C)=C(C(=O)OCC)C1c1ccccc1 (stereo unspecified) 10 µM, O=C(COC(=O)c1ccc(Oc2ccccc2)cc1)Nc1nnc(-c2ccccc2)o1 2.82 µM, CC1CCN(C(=S)NC(=O)c2ccccc2Br)CC1 0.562 µM, Cc1[nH]n(-c2ccccc2)c(=O)c1/C=N/NC(=O)c1ccoc1C 0.251 µM, CCN(CC)c1ccc(/C=N/Nc2nc(C)cc(C)n2)c(O)c1 1.78 µM, Cc1ccccc1-n1nnc2c(=O)oc3ccccc3c21 7.94 µM, CCC(C)c1ccccc1NC(=O)CN(C)CC(=O)Nc1ccccc1SC (stereo unspecified) 15.8 µM, Cc1ccc(S(=O)(=O)NNC(=S)NC(C)(C)C)cc1 8.91 µM

Potency, inactive:
Cc1ccc(CN(C)Cc2cc(=O)oc3cc(C)c(Cl)cc23)cc1, Cc1ccc(NC(=O)c2ccn(C(=O)Nc3ccccc3)n2)c(C)c1, COc1cccc(C2CC(c3cccs3)=NN2C(=O)CSC2=NCCS2)c1OC (stereo unspecified), COc1ccc(NC(=O)CCCN2C(=O)C(c3ccccc3)Oc3cccnc32)cc1 (stereo unspecified), O=C(CCN1C(=O)[C@@H]2Cc3ccccc3CN2C1=O)NCc1ccccc1, CCOC(=O)CCNC(=O)N1CCCC(C(=O)c2ccccc2SC)C1 (stereo unspecified), CCc1ccc(OCC(=O)N(Cc2ccccc2)C2CCS(=O)(=O)C2)cc1 (stereo unspecified), COc1cc(C2/C(=C(\O)c3ccc4c(c3)CC(C)O4)C(=O)C(=O)N2c2nnc(C)s2)cc(OC)c1OC (stereo unspecified), COc1ccc(NC(=O)/C(Cl)=C(/Cl)S(=O)Cc2ccc(C)cc2)cn1 (stereo unspecified), COC(=O)CNC(=O)c1ccc(OC2CCN(C(=O)C3CC3)CC2)cc1, COc1cc(C(=S)NC2CCCCC2)ccc1O, Cc1cc(O)ccc1-c1cnc2ccccc2n1, COc1ccc(C2(C)NC(=O)N(CC(=O)c3ccc4c(c3)OCO4)C2=O)cc1 (stereo unspecified), COc1cc(OC)cc(C(=O)Nc2nnc(SCC(=O)NCC3CCCO3)s2)c1 (stereo unspecified), COc1cccc(NC(=O)CCc2nnc3ccc(N4CCC(C)CC4)nn23)c1, Cc1[nH]n(-c2cccc(Cl)c2)c(=O)c1-c1ccc(Cl)cc1, O=C(Nc1ccc(C(=O)O)c(O)c1)c1ccccc1, OC(c1nc2ccc(F)cc2[nH]1)C(O)c1nc2ccc(F)cc2[nH]1 (stereo unspecified), COc1ccc(CCN2C(=O)C(C)=C(C)C2=O)cc1OC, O=C(NNC(=S)Nc1ccc(F)cc1)[C@H]1C[C@@H]1c1ccccc1, Cc1ccc(-c2csc(NC3OC(=O)c4ccccc43)n2)cc1 (stereo unspecified), COc1cc2c(cc1OC)C(C)N(S(=O)(=O)c1cnc(Cl)c(Cl)c1)CC2 (stereo unspecified), Cc1ccc(S(=O)(=O)NCCC(=O)Nc2ccc(C)c(Cl)c2)cc1C, CCOc1ccc(S(=O)(=O)Nc2nc3cc(OC)ccc3s2)cc1, COc1ccc(C(=O)NC2CC(C)(C)Cc3c2cnn3-c2ccccc2C)o1 (stereo unspecified), CC1CCCCN1C(=S)NCc1ccccc1 (stereo unspecified), CC1=CC(C)(C)N(C(=O)CSc2nnc(-c3ccccc3)o2)c2ccc(C)cc21, CC1Sc2ccc(S(=O)(=O)CCC(=O)NCc3ccccc3Cl)cc2NC1=O (stereo unspecified), CCOc1ccc(CCNC(=O)CCc2nnc3ccc(N4CCCC4)nn23)cc1OCC, COCCN1C(=O)C(=O)/C(=C(/O)c2ccc(S(=O)(=O)N3CCOCC3)cc2)C1c1ccc(OC)c(OC)c1 (stereo unspecified), COC(=O)/C=C/C(=O)NCc1ccco1, Cc1ccc(N=C2NC(=O)/C(=C/C=C/c3ccco3)S2)cc1C, Cc1nc2nc(C)c(NS(=O)(=O)c3ccc(C(C)(C)C)cc3)c(=O)n2[nH]1, Cc1ccccc1N1CC(C(=O)Nc2ccc3c(c2)OCO3)CC1=O (stereo unspecified), CCOC(=O)CSc1nc(N2CCOCC2)c2c(c1C#N)CC(C(C)C)OC2 (stereo unspecified), CC(=O)Nc1ccc(N2C(=O)C3C4C=CC(CC4)C3C2=O)cc1 (stereo unspecified), Cc1ccc(SCCSc2ncccn2)cc1, O=C(NC1CCCC1)C(c1ccc(Cl)cc1)N(C(=O)c1csnn1)C1CC1 (stereo unspecified), O=C(O)c1ccccc1C(=O)NC1=NN(c2ccccc2)CC1, CCOC(=O)N1CCN(CCC(=O)Nc2ccccc2)CC1, CC(=O)c1ccc(N2CCN(C(=O)C3CCN(S(=O)(=O)c4ccc5c(c4)CC(C)N5C(=O)C4CC4)CC3)CC2)cc1 (stereo unspecified), CC1CCN(C(=O)/C(=C\c2ccccc2)NC(=O)c2ccccc2)CC1, O=C(COc1ccc(Br)cc1F)NC1CCN(Cc2ccccc2)CC1, CCc1nnc(NS(=O)(=O)c2ccc(N=Cc3c(C)[nH]n(-c4ccc(C)cc4)c3=O)cc2)s1, CC(=O)NCCC(=O)Nc1cc(S(=O)(=O)N2CCOCC2)ccc1N1CCOCC1, CCN(CC)S(=O)(=O)c1ccc(C(=O)N2CCN(C3=NS(=O)(=O)c4ccccc43)CC2)cc1, CCOC(=O)C1CCN(Cc2nnc(-c3cccc(Br)c3)o2)CC1, COc1cc(OC)c(S(=O)(=O)Nc2ccccc2C(=O)O)cc1S(=O)(=O)Nc1ccccc1C(=O)O, O=C(CC1C(=O)NCCN1C(=O)c1ccc([N+](=O)[O-])cc1)Nc1cccc(Cl)c1 (stereo unspecified), COc1ccc(-c2noc(-c3cccc(OC)c3OC)n2)cc1OC, Cn1cc(C(=O)c2ccc(Cl)cc2Cl)cc1C(=O)NN, O=C(NC(Cc1ccc(O)cc1)C(=O)O)/C(=C/c1ccccc1)NC(=O)c1ccccc1 (stereo unspecified), O=C(O)c1ccccc1CSc1nc2ccccc2s1, CCOC(=O)N1CCN(C(=O)c2cn(C)c3ccc(S(=O)(=O)N4CCCC4)cc3c2=O)CC1, Cc1ccc(C)c(N2CCN(C(=O)CCCCn3c(=O)[nH]c4ccccc4c3=O)CC2)c1, CC(Oc1ccc(Br)cc1Br)C(=O)NC1CCCC1 (stereo unspecified), Cc1cccc(C)c1N1C(=O)CN(Cc2ccccc2)C1=S, O=C(COC(=O)c1ccc(F)cc1)NCCCc1ccccc1, COc1ccc(C(=O)N2CCCCC2C(=O)Nc2ccc(-n3nc(C)cc3C)cc2)o1 (stereo unspecified), COC(=O)c1sccc1NC(=S)Nc1ccc(C)cc1, COc1cc(NS(=O)(=O)c2ccc(NC(=S)NC(=O)c3ccccc3)cc2)nc(OC)n1, CCCc1cc(=O)oc2cc(OCC(=O)Nc3ccc(CN4CCOCC4)cc3)c(Cl)cc12, O=C(c1ccco1)N1CCN(C(=O)c2cc(-c3ccccc3F)no2)CC1, COC(=O)c1cc(NS(=O)(=O)c2ccc3c(c2)c(=O)n(C)c(=O)n3C)cc(C(=O)OC)c1, COc1ccc(CNC(=O)Cc2ccc(-c3ccccc3)cc2)cc1OC, Cc1nnc(SCC(N)=O)n1CC1CCCO1 (stereo unspecified), CCC1CCCCN1C(=O)CSc1nc2c(c(=O)n1C)SC(C)C2 (stereo unspecified), Fc1ccccc1Cn1cnc(NC(=S)NCCc2ccccc2)n1, COc1cccc(NC(=O)c2ccccc2SC)c1, COc1ccc(CNS(=O)(=O)c2cc(-c3cc(C)no3)ccc2C(C)C)cc1, CC(C)(O)C(=O)NN(C(=O)c1ccccc1)c1cccc(Br)c1, O=C(O)/C=C/c1cn(-c2ccccc2)nc1-c1cccs1, CCOc1ccc(CCNC(=O)Nc2ccccc2)cc1OCC, COc1ccc(NC(=O)CSc2ccc(-c3ccco3)nn2)c(OC)c1, COC(=O)c1ccc(C(=O)OC)c(NC(=S)N2CCN(c3cc(Cl)ccc3C)CC2)c1, CCOC(=O)C1=C(O)CSC1=Nc1cccc(Cl)c1, C=CCc1ccccc1OCC(O)CN1CCN(CCO)CC1 (stereo unspecified), CC1CCN(c2ccc(C(=O)Nc3nnc(C4CC4)s3)cc2[N+](=O)[O-])CC1, O=C(NNC(=S)NCc1ccccc1)c1ccc(OC(F)F)cc1, COc1cccc(CN(C)CC(O)COC(c2ccccc2)c2ccccc2C)c1 (stereo unspecified), COCCOC1CCN(C(=O)c2ccc(OC)c(OC3CCN(C(C)C)CC3)c2)CC1

Activity change, negative = inhibition, inactive:
O=S(=O)(NC1CC2CCC1C2)c1ccc(Cl)cc1 (stereo unspecified) 44% [at 1.91 µM], CCc1ccccc1NC(=S)Nc1cc(OC)c(NC(=O)C(C)C)cc1OC -14.6% [at 1.91 µM], COc1cc(CN2CCCC(C(=O)c3ccc(SC)cc3)C2)cc(Cl)c1O (stereo unspecified) -3.37% [at 1.91 µM], CC(=O)c1cccc(NC(=O)C2COc3ccccc3O2)c1 (stereo unspecified) -30.8% [at 1.91 µM], CCOc1cc(C)c(S(=O)(=O)NCc2ccccn2)cc1C -29.6% [at 1.91 µM]
